{"source": "PubChem BioAssay (EPA / NIEHS)", "note": "The source made the active and inactive calls. The calls were made as follows: active = hit-call score of the fitted dose curve at least 0.9, where 1 is the maximum; inactive = score below 0.9.", "data": [{"assay": "CCTE_Shafer_MEA_dev_per_burst_interspike_interval: CCTE's Neural Network Formation Assay for Burst Interspike Interval, Shafer Lab (AID 2284044);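 as to AC50: potency for a decrease of within-burst interspike interval below DMSO level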", "outline": "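Readout is the average time between spikes inside single-electrode bursts, taken as a well mean across bursting electrodes. Cortical neurons from rat developed networks on MEA plates under continuous 12-day exposure; recordings on days 5, 7, 9 and 12 were integrated by trapezoidal AUC.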", "values": [{"smiles": "Nc1nc2ncc(CNc3ccc(C(=O)N[C@@H](CCC(=O)O)C(=O)O)cc3)nc2c(=O)[nH]1", "outcome": "inactive"}, {"smiles": "O=P(OC(CCl)CCl)(OC(CCl)CCl)OC(CCl)CCl", "outcome": "inactive"}, {"smiles": "NC(=O)NO", "outcome": "inactive"}, {"smiles": "COc1ccc(-n2nc(C(F)F)cc2-c2ccc(S(C)=O)cc2)cc1", "note": "(stereo not given)", "outcome": "inactive"}, {"smiles": "CCC(C)(C)C(=O)O[C@H]1C[C@@H](C)C=C2C=C[C@H](C)[C@H](CC[C@@H]3C[C@@H](O)CC(=O)O3)[C@H]21", "outcome": "inactive"}, {"smiles": "Cn1c(=O)c2c(ncn2C)n(C)c1=O", "outcome": "inactive"}, {"smiles": "CNCc1ccc(NC(=O)c2c[nH]c3c2C(=O)CCC3)cc1", "outcome": "inactive"}, {"smiles": "O=C1CCC(N2C(=O)c3ccccc3C2=O)C(=O)N1", "note": "(stereo not given)", "outcome": "inactive"}, {"smiles": "CC[C@H](C)C(=O)O[C@H]1C[C@@H](C)C=C2C=C[C@H](C)[C@H](CC[C@@H]3C[C@@H](O)CC(=O)O3)[C@H]21", "AC50": "2.9 µM (active)"}, {"smiles": "CC[C@H]1OC(=O)[C@H](C)[C@@H](O[C@H]2C[C@@](C)(OC)[C@@H](O)[C@H](C)O2)[C@H](C)[C@@H](O[C@@H]2O[C@H](C)C[C@H](N(C)C)[C@H]2O)[C@](C)(O)C[C@@H](C)C(=O)[C@H](C)[C@@H](O)[C@]1(C)O", "outcome": "inactive"}]}]}
